Source: PubChem BioAssay AID1159580 (chemical genetic matrix, 2015)
Among all 5,500 compounds or so, about 2,000 (36%) were called active. Not shown: some 18% with an inconclusive outcome. No stated cut-off is given here; in the data, active means normalized growth mostly below about 0.91 (no sharp cut-off); inconclusive means no clear call, values can overlap the other calls; inactive means mostly above about 0.92. The list shows a part of the results.

Assay: chemical genetic growth profiling, strain panel (AID 1159580);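 further: tested at 20 µM; growth read once vehicle control cultures reached saturation at 30 °C; 1 = growth at the plate median or of vehicle wells; lower values mean less growth of the strain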
Conditions: S. cerevisiae deletion strains, growth OD

Measured: normalized growth

Cc1ccccc1C(=O)N1CCc2c([nH]c3ccccc23)C1C(F)(F)F (stereo unspecified)
active: locus YLR113W, strain HOG1, active compounds read low 0.799 | locus YPL256C, strain CLN2, active compounds read low 0.815
inactive: locus YAR019C, strain CDC15, active compounds read low 0.982 | locus YBL105C, strain PKC1, active compounds read low 0.985 | locus YBR135W, strain CKS1, active compounds read low 0.986 | locus YBR136W, strain MEC1, active compounds read low 0.968 | locus YBR160W, strain CDC28, active compounds read low 0.988 | locus YDL017W, strain CDC7, active compounds read low 0.989 | locus YDL028C, strain MPS1, active compounds read low 0.979 | locus YDL101C, strain DUN1, active compounds read low 0.978 | locus YDL108W, strain KIN28, active compounds read low 0.98 | locus YDL132W, strain cdc53, active compounds read low 0.988 | locus YDL214C, strain PRR2, active compounds read low 0.938 | locus YDR052C, strain DBF4, active compounds read low 0.989 | locus YDR054C, strain cdc34, active compounds read low 0.976 | locus YDR226W, strain ADK1, active compounds read low 0.985 | locus YDR477W, strain SNF1, active compounds read low 0.962 | locus YER123W, strain YCK3, active compounds read low 0.9 | locus YER133W, strain GLC7, active compounds read low 0.948 | locus YFL009W, strain cdc4, active compounds read low 0.979 | locus YFL029C, strain CAK1, active compounds read low 0.972 | locus YFR003C, strain YPI1, active compounds read low 0.987 | locus YFR019W, strain FAB1, active compounds read low 0.954 | locus YFR028C, strain CDC14, active compounds read low 0.978 | locus YGR040W, strain KSS1, active compounds read low 0.927 | locus YGR052W, strain FMP48, active compounds read low 0.955 | locus YGR092W, strain DBF2, active compounds read low 0.978 | locus YHR030C, strain SLT2, active compounds read low 0.881 | locus YHR079C, strain IRE1, active compounds read low 0.878 | locus YHR082C, strain KSP1, active compounds read low 0.927 | locus YHR205W, strain SCH9, active compounds read low 0.83 | locus YIL147C, strain SLN1, active compounds read low 0.976 | locus YJL095W, strain BCK1, active compounds read low 0.908 | locus YJL128C, strain PBS2, active compounds read low 0.927 | locus YJL157C, strain FAR1, active compounds read low 0.976 | locus YJR016C, strain ILV3, active compounds read low 0.989 | locus YJR066W, strain TOR1 (second series), active compounds read low 0.934 | locus YJR066W, strain TOR1, active compounds read low 0.943 | locus YKL048C, strain ELM1, active compounds read low 0.977 | locus YKL067W, strain YNK1, active compounds read low 0.95 | locus YKL101W, strain HSL1, active compounds read low 0.909 | locus YKL193C, strain SDS22, active compounds read low 0.99 | locus YKL203C, strain TOR2, active compounds read low 1.01 | locus YLR133W, strain CKI1, active compounds read low 0.929 | locus YLR403W, strain SFP1, active compounds read low 0.93 | locus YML070W, strain DAK1, active compounds read low 0.905 | locus YMR001C, strain CDC5, active compounds read low 0.97 | locus YMR205C, strain PFK2 (second series), active compounds read low 0.945 | locus YMR277W, strain FCP1, active compounds read low 0.991 | locus YNL006W, strain LST8, active compounds read low 1 | locus YNL020C, strain ARK1, active compounds read low 0.95 | locus YNL161W, strain CBK1, active compounds read low 0.996 | locus YNL183C, strain NPR1, active compounds read low 0.894 | locus YNL207W, strain RIO2, active compounds read low 0.982 | locus YNL222W, strain SSU72, active compounds read low 0.991 | locus YNL307C, strain MCK1 (second series), active compounds read low 0.936 | locus YOL078W, strain AVO1, active compounds read low 0.991 | locus YOL136C, strain PFK27, active compounds read low 0.906 | locus YOR061W, strain CKA2, active compounds read low 0.953 | locus YOR119C, strain RIO1, active compounds read low 0.985 | locus YOR231W, strain MKK1, active compounds read low 0.891 | locus YOR329C, strain SCD5, active compounds read low 0.985 | locus YPL031C, strain PHO85, active compounds read low 0.963 | locus YPL153C, strain RAD53, active compounds read low 0.943 | locus YPL204W, strain HRR25, active compounds read low 0.945 | locus YPL209C, strain IPL1, active compounds read low 0.986 | locus YPR025C, strain CCL1, active compounds read low 0.989 | locus YPR106W, strain ISR1, active compounds read low 0.965 | locus YPR111W, strain DBF20, active compounds read low 0.966 | strain NNK1, active compounds read low 0.967 | strain TSCII, active compounds read low 0.988
